# Data published in PubChem BioAssay (NCATS).
# Records with an inconclusive call do not appear. Where a call stands in place of a potency, no number is given. Values without a mark were called inactive. Active and inactive are the calls of the source. Calls follow the shape of the dose curve; as a rule, active = well fitted curve in the direction sought with a large enough effect; inconclusive = small, poorly fitted or top-dose-only effect, or another doubt; inactive = no such curve, though single readings can be large; an effect the other way counts as inactive or inconclusive.
# What was measured:
# [1] = target: N-terminal Xaa-Pro-Lys N-methyltransferase 1 (Homo sapiens) (UniProt Q9BV86); assay: qHTS Assay for Inhibitors of N-terminal methyltransferase 1 (NTMT1): LOPAC validation of the NTMT1 SAHH-coupled ThioGlo3 Assay (AID 1347143); also: nearly all actives have a fitted effect of over 70% in size; also: potency is read from the fitted curve at half-maximal effect
# Sequence of N-terminal Xaa-Pro-Lys N-methyltransferase 1 (Homo sapiens) (Q9BV86 whole entry, looked up): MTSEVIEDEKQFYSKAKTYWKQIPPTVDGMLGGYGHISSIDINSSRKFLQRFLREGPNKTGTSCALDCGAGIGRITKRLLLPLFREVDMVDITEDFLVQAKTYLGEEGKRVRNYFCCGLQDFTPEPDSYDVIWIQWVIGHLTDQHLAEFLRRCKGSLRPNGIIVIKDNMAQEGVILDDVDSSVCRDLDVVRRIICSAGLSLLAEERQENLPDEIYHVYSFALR
# In short: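 Fluorescence read-out (excitation 340nm, emission 450nm) of SAH-derived thiol, measured via SAHH coupling and ThioGlo3, taken immediately and after a 30 min room-temperature reaction, then normalized to the background read. Enzyme: NTMT1 at 125nM; cofactor SAM 100uM in the added reagent.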
# [2] = test system: Zika virus NS2B-NS3 protease (unlinked); assay: Optimization of GU AMC qHTS for Zika virus inhibitors: Unlinked NS2B-NS3 protease assay (AID 1347151); also: nearly all actives have a fitted effect of over 80% in size; also: potency is read from the fitted curve at half-maximal effect; as to activity change, negative = inhibition: series mostly up to about 52 µM
# In short: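 Fluorescence gain (340/450 nm) over 15 min at room temperature, ~20% conversion, gave percent inhibition fitted to a 4-parameter Hill equation; enzyme was unlinked NS2B-NS3 (25 nM final), pH 8.0 Tris buffer.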
# [3] = test system: Zika virus NS2B-NS3 protease; assay: Primary screen GU AMC qHTS for Zika virus inhibitors (AID 1347154); also: nearly all actives have a fitted effect of over 70% in size
# In short: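 Unlinked Zika NS2B hydrophilic domain/NS3 protease domain noncovalent complex (25 nM final) in 10 mM Tris-HCl pH 8.0, 0.01% Tween 20, with AMC peptide substrate. Fluorescence (ex 340, em 450 nm) change over 15 min, room temperature; percent inhibition fitted to 4-parameter Hill equation.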
# [4] = target: Lysine-specific demethylase 5B (Homo sapiens) (UniProt Q9UGL1); assay: Optimization screen for KDM5B Histone Demethylases FDH coupled qHTS against the LOPAC library (AID 1347166)
# Sequence of Lysine-specific demethylase 5B (Homo sapiens) (Q9UGL1 whole entry, looked up): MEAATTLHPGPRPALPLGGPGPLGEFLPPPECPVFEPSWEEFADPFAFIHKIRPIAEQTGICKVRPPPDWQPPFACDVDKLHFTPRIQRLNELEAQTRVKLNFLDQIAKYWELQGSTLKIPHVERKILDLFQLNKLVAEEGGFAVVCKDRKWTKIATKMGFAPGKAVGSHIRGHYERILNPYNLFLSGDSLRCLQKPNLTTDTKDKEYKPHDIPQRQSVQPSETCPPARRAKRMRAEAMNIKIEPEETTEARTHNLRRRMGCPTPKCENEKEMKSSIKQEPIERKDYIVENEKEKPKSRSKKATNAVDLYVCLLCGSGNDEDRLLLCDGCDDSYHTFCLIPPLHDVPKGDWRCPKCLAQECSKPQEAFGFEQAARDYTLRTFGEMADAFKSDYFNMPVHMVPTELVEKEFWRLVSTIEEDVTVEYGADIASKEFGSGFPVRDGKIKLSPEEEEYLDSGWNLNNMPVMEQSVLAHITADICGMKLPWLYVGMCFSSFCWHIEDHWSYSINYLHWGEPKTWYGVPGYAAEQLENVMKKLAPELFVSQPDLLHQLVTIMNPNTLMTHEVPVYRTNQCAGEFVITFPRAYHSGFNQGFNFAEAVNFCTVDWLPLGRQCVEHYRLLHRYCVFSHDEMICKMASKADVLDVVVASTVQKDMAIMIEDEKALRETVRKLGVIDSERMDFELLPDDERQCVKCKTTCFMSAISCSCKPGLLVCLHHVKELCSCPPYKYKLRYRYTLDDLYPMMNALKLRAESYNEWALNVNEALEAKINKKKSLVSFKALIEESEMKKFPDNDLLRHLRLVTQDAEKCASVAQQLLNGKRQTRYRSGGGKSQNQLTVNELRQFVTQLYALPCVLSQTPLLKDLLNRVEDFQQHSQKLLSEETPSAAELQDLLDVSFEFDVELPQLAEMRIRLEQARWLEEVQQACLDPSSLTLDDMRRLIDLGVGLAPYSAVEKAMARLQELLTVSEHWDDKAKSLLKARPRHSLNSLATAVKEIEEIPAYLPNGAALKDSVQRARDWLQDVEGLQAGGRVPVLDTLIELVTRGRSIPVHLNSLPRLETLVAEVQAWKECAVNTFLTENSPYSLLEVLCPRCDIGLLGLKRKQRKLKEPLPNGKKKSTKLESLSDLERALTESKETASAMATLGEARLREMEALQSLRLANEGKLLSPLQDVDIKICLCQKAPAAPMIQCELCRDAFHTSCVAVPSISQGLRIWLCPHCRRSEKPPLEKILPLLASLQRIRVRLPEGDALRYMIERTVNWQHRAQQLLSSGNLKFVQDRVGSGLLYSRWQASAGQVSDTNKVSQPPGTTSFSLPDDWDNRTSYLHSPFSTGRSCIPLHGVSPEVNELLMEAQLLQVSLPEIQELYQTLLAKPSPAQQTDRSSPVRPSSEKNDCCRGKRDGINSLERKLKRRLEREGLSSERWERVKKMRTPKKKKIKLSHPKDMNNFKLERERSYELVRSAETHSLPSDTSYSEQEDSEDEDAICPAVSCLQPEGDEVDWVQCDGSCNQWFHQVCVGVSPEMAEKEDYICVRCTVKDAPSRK
# In short: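 KDM5BDeltaAP (200nM final) preincubated 10 min with compound, then 12.5uM H3K4Me3, 25uM a-ketoglutarate, ascorbate, Fe(II), NAD+ and FDH added; 50mM HEPES pH 7.5, 0.01% Tween-20. NADH fluorescence (340/450 nm) change over 30 min, room temperature.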
# [5] = qHTS to identify inhibitors of the type 1 interferon - major histocompatibility complex class I in skeletal muscle: primary screen against the NCATS LOPAC collection (AID 1347405);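 also: lytic HiBiT luminescence reporting HLA-B protein level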; also: potency is read from the fitted curve at half-maximal effect
# In short: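 Immortalized human C25cl48 myoblasts with HiBiT knocked into endogenous HLA-B*08:01 were stimulated with 4.0 ng/ml IFN-beta and given compounds in a 7-point, 1:4.3 titration from 46 uM final; after 24 hrs, lytic HiBiT luminescence was read.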
# [6] = qHTS to identify inhibitors of the type 1 interferon - major histocompatibility complex class I in skeletal muscle: primary screen against the NCATS Pharmaceutical Collection (AID 1347407);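 also: luminescence of HiBiT knocked into endogenous HLA-B as interferon-induced MHC class I level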
# In short: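 Compounds […] were added to CRISPR-engineered HLA-B-HiBiT C25cl48 human myoblasts with 4.0 ng/ml IFN-beta. After 24 hrs at 37 C, cells were lysed and HiBiT luminescence measured.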
# [7] = qHTS of pediatric cancer cell lines to identify multiple opportunities for drug repurposing: Confirmatory screen for Saos-2 cells (AID 1347127); also: nearly all actives have a fitted effect of over 60% in size; also: potency is read from the fitted curve at half-maximal effect
# In short: (§1)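 Cells (500-1,000/well) in growth media were settled 5 h at 37 degrees C, then given compounds for 48 h. Viability was read as CellTiter-Glo luminescence. Primary runs used MIPE at 11 points (0.78 nM-46 µM) and NPC at 8 points (0.59 nM-46 µM); follow-ups used 11 points.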
# [8] = qHTS of pediatric cancer cell lines to identify multiple opportunities for drug repurposing: Confirmatory screen for OHS-50 cells (AID 1347128);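 also: compound exposure lasted 48 h at 37 degrees C; nearly all actives have a fitted effect of over 55% in size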; also: potency is read from the fitted curve at half-maximal effect
# In short: as §1
# [9] = qHTS of pediatric cancer cell lines to identify multiple opportunities for drug repurposing: Confirmatory screen for SK-N-SH cells (AID 1347129);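 also: cells exposed to compound for 48 h before viability read; nearly all actives have a fitted effect of over 60% in size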; also: potency is read from the fitted curve at half-maximal effect
# In short: as §1
# [10] = qHTS of pediatric cancer cell lines to identify multiple opportunities for drug repurposing: Confirmatory screen for Rh30 cells (AID 1347126); also: nearly all actives have a fitted effect of over 55% in size; also: potency is read from the fitted curve at half-maximal effect
# In short: as §1
smiles,measurement,setting,value
CC(C)NNC(=O)c1ccncc1,Potency,[1],inactive
same,Potency,[2],inactive
same,outcome,[3],inactive
same,Potency,[4],inactive
same,Potency,[5],inactive
same,Potency,[6],inactive
C[n+]1cc2c3c(ccc2c2ccc4cc5c(cc4c21)OCO5)OCO3,Potency,[7],1290 nM (active)
same,Potency,[8],2570 nM (active)
same,Potency,[9],1440 nM (active)
same,Potency,[1],44700 nM (active)
same,Potency,[2],5970 nM (active)
same,outcome,[3],inactive
same,Potency,[5],1780 nM (active)
NCCCNCCSP(=O)(O)O,"activity change, negative = cytotoxic",[10],-18.1% [at 9.47 µM]
same,"activity change, negative = cytotoxic",[7],-1.29% [at 9.58 µM]
same,"activity change, negative = cytotoxic",[8],0.588% [at 9.58 µM]
same,"activity change, negative = cytotoxic",[9],-2.99% [at 9.52 µM]
same,Potency,[1],inactive
same,Potency,[2],inactive
same,"activity change, negative = inhibition",[3],-3.39% [at 6.83 µM]
same,Potency,[4],inactive
same,Potency,[5],inactive
same,"activity change, negative = inhibition",[6],3.17% [at 9.18 µM]
CN/C(=C\[N+](=O)[O-])NCCSCc1ccc(CN(C)C)o1,Potency,[10],185 nM (active)
same,Potency,[7],inactive
same,Potency,[8],inactive
same,Potency,[9],inactive
same,Potency,[2],inactive
same,outcome,[3],inactive
same,Potency,[4],inactive
same,Potency,[5],inactive
same,Potency,[6],inactive
CCOC(=O)C1=C(C)NC(C)=C(C(=O)OC)C1c1cccc(Cl)c1Cl (stereo not drawn),Potency,[1],56200 nM (active)
same,Potency,[2],26700 nM (active)
CC(C)[N+](C)(CCOC(=O)C1c2ccccc2Oc2ccccc21)C(C)C,Potency,[1],inactive
same,Potency,[2],inactive
same,outcome,[3],inactive
same,Potency,[4],inactive
same,Potency,[5],inactive
same,Potency,[6],inactive
CN1C[C@H](C(=O)N[C@]2(C)O[C@@]3(O)[C@@H]4CCCN4C(=O)[C@H](Cc4ccccc4)N3C2=O)C[C@@H]2c3cccc4[nH]cc(c34)C[C@H]21,Potency,[10],inactive
same,Potency,[7],inactive
same,Potency,[8],inactive
same,Potency,[1],inactive
same,Potency,[2],inactive
same,outcome,[3],inactive
same,Potency,[4],inactive
same,Potency,[5],inactive
same,Potency,[6],inactive
Nc1c2c(nc3ccccc13)CCCC2O (stereo not drawn),Potency,[1],inactive
same,Potency,[2],inactive
same,outcome,[3],inactive
same,Potency,[4],inactive
same,Potency,[5],inactive
same,Potency,[6],inactive
CCCCNC(=O)NS(=O)(=O)c1ccc(C)cc1,Potency,[1],inactive
same,Potency,[2],inactive
same,outcome,[3],inactive
same,Potency,[4],inactive
O=C(O)CCCCCCCC(=O)O,Potency,[1],inactive
same,Potency,[2],inactive
same,outcome,[3],inactive
same,Potency,[4],inactive
same,Potency,[5],inactive
same,Potency,[6],inactive
CCCNC(C)C(=O)Nc1ccccc1C (stereo not drawn),Potency,[1],inactive
same,Potency,[2],inactive
same,outcome,[3],inactive
same,Potency,[4],inactive
same,Potency,[5],inactive
same,Potency,[6],inactive
CC(=O)[C@@]1(O)CC[C@H]2[C@@H]3CCC4=CC(=O)CC[C@]4(C)[C@H]3CC[C@@]21C,Potency,[1],inactive
same,Potency,[2],inactive
same,outcome,[3],inactive
same,Potency,[4],inactive
same,Potency,[5],inactive
same,Potency,[6],inactive
NC(N)=NC(=O)Cc1c(Cl)cccc1Cl,Potency,[1],inactive
same,Potency,[2],inactive
same,outcome,[3],inactive
same,Potency,[4],inactive
same,Potency,[5],inactive
same,Potency,[6],inactive
